According to PubChem BioAssay:
Values joined by “and” are separate entries in the source; they are usually repeats but may differ in a detail not shown here. Equal values may be shown once. Active and inactive are the calls of the source. Cut-off read from the data, not from the text of the source, unless noted: active = inhibition above about 80%; inactive = the rest.

Columns and labels:
[1] = growth inhibition, single agent or in combination, cell-based, chromothripsis tumors, cisplatin or BGB combos (AID 1671449); conditions: LFS_MB_P medulloblastoma cells;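 note: cells exposed for 96 hours; 0% = vehicle DMSO and 100% = killing by high DMSO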
[2] = growth inhibition, single agent and combos, cell-based, chromothripsis tumors, cisplatin or BGB combos (AID 1671450); conditions: HDN33 neuroblastoma cells, stronger effect = higher value;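 note: cells exposed to compound for four days; 0% = vehicle DMSO and 100% = cell killing by high DMSO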
[3] = growth inhibition, single agents and combos, ICB984, cell-based, cisplatin or BGB combos, synergistic combos for chromothripsis tumors (AID 1671451; call rule not given here;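 note: cells exposed for 96 hours before readout; 0% = vehicle DMSO and 100% = killing by high DMSO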); conditions: ICB984 medulloblastoma cells, drug combinations, stronger effect = higher value
[4] = growth inhibition, single agents and combos, LFS_MB_1R, cell-based, cisplatin or BGB combos, synergistic combos for chromothripsis tumors (AID 1671452); conditions: LFS_MB_1R medulloblastoma cells, stronger effect = higher value;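 note: cells exposed for 96 hours before readout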
[5] = growth inhibition, single agents and combos, HTB85, cell-based, BGB or cisplatin IC20 combos, synergistic combos for chromothripsis tumors (AID 1671453); conditions: HTB85 osteosarcoma cells, drug combinations, stronger effect = higher value;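 note: cells exposed for 96 hours before readout; 0% = vehicle DMSO and 100% = high DMSO killing control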
[6] = growth inhibition, single agents and combos, CRL2098, cell-based, BGB or cisplatin IC20 combos, synergistic combos for chromothripsis tumors (AID 1671454); conditions: CRL2098 osteosarcoma cells, drug combinations, stronger effect = higher value;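 note: cells exposed for 96 h before readout; 0% = vehicle DMSO and 100% = killing by high DMSO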
[7] = growth inhibition, single agents and combos, HD-MB03, cell-based, BGB or cisplatin IC20 combos, synergistic combos for chromothripsis tumors (AID 1671455; in the data active = inhibition above about 83%;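 note: 0% = vehicle DMSO and 100% = high DMSO as cytotoxic control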); conditions: HD-MB03 medulloblastoma cells, stronger effect = higher value
[8] = growth inhibition, single agents and combos, UWB1.289, cell-based, BGB or cisplatin combos, synergistic combos for chromothripsis tumors (AID 1671456); conditions: UWB1.289 ovarian carcinoma cells, stronger effect = higher value;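 note: cells exposed to compound for four days; 0% = vehicle DMSO and 100% = killing by high DMSO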
[9] = growth inhibition, single agents and combos, LFS_MB_2R, cell-based, cisplatin combos, synergistic combos for chromothripsis tumors (AID 1671457); conditions: LFS_MB_2R medulloblastoma cells, stronger effect = higher value;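 note: cells exposed to compound for four days before readout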
[10] = growth inhibition, MDA-MB-436, cell-based, BGB or cisplatin combos, synergistic combos for chromothripsis tumors (AID 1671458; call rule not given here;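 note: cells exposed for 96 hours; 0% = vehicle DMSO and 100% = killing by high DMSO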); conditions: MDA-MB-436 breast carcinoma growth inhibition, drug combinations, stronger effect = higher value
[11] = UWB1.289_BRCA1 ovarian cancer growth, cell-based, BGB or cisplatin combinations (AID 1671459); conditions: UWB1.289 BRCA1 ovarian carcinoma, drug combinations, stronger effect = higher value
[12] = drug combination toxicity in non-malignant astrocytes – cell-based, BGB or cisplatin IC20 combos, cytotoxicity control for chromothriptic childhood tumor combination screen (AID 1671460); conditions: Human astrocytes, viability inhibition, drug combinations, at 0.5 µM, stronger effect = higher value;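 note: cells exposed to compounds for 96 hours before viability readout; 0% = vehicle and 100% = killing control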
[13] = BT084 cell growth, single and combined drugs, ICGC_MB145, cisplatin and BGB IC40 combos (AID 1671461); conditions: BT084 medulloblastoma cells, drug combinations, stronger effect = higher value;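 note: cells exposed to drugs for 96 hours; 0% = vehicle DMSO and 100% = high DMSO full killing control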
[14] = RCMB18 cell growth, single agent and combined, cisplatin and BGB IC40 combos (AID 1671462); conditions: RCMB18 medulloblastoma cells, stronger effect = higher value;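 note: cells exposed to compound for four days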
[15] = CRL1545 cell growth, single agent and combined, cisplatin and BGB IC20 combos (AID 1671464); conditions: CRL1545 osteosarcoma cells, stronger effect = higher value;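 note: cells exposed to compound for 96 hours before readout; 0% = vehicle DMSO and 100% = high DMSO killing control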
[16] = measured here: combination with BGB IC40, at 0.05 µM
[17] = measured here: with BGB IC20 combination, at 0.5 µM
[18] = measured here: with cisplatin IC20 combination, at 0.5 µM
[19] = measured here: combination with cisplatin, at 0.5 µM
[20] = measured here: combination with cisplatin, at 5 µM

Question: Which inhibition ([1]; at 0.5 µM, stronger effect = higher value) does the source give for Nc1cc(F)ccc1NC(=O)/C=C/c1cnn(C/C=C/c2ccccc2)c1 here?
Answer: 19.7% (inactive) and -29.8% (inactive)

Question: What about the inhibition ([1]; measured here: combination with BGB IC20, at 0.005 µM) of the same molecule?
Answer: -27.4% and -4.91%

Question: What about the inhibition ([1]; measured here: combination with BGB IC40, at 0.005 µM) of the same molecule?
Answer: 89.6% and -23%

Question: And the inhibition [1, 16]?
Answer: 10.4% and 0.325%

Question: What about the inhibition ([1]; measured here: combination with cisplatin, at 0.5 µM, stronger effect = higher value) of the same molecule?
Answer: -17.2% and -44.8%

Question: What about the inhibition ([1]; measured here: combination with cisplatin, at 5 µM, stronger effect = higher value) of the same molecule?
Answer: -14.4% and -23.8%

Question: And the inhibition ([2]; BGB combo, at 5 µM)?
Answer: -55.4% and -3.94%

Question: And the inhibition ([2]; at 0.5 µM)?
Answer: -46.1% (inactive) and -1.14% (inactive)

Question: And the inhibition ([2]; cisplatin combo, at 5 µM)?
Answer: -62.1% and 12.2%

Question: And the inhibition [2, 17]?
Answer: -50.1% and 0.078%

Question: And the inhibition [2, 18]?
Answer: -34.6% and -2.05%

Question: And the inhibition ([2]; single agent, at 5 µM)?
Answer: -50.8% and -2.21%

Question: And the inhibition ([3]; BGB IC20 combo, at 0.005 µM)?
Answer: -16.5% and -7.2%

Question: And the inhibition ([3]; BGB IC40 combo, at 0.005 µM)?
Answer: -16% and 5.39%

Question: What about the inhibition ([3]; BGB IC40 combo, at 0.05 µM) of the same molecule?
Answer: -9.88% and 2.13%

Question: What about the inhibition ([3]; at 0.5 µM) of the same molecule?
Answer: -33.8% (inactive) and -9.71% (inactive)

Question: And the inhibition ([3]; cisplatin combo, at 0.05 µM)?
Answer: -15.5% and -1.74%

Question: What about the inhibition ([3]; cisplatin combo, at 0.5 µM) of the same molecule?
Answer: -45.9% and -17.3%

Question: What about the inhibition ([3]; cisplatin combo, at 5 µM) of the same molecule?
Answer: -20.4% and -41.2%

Question: What about the inhibition ([3]; measured here: 5 uM single agent, at 5 µM) of the same molecule?
Answer: -25.9% and -12.4%

Question: And the inhibition ([4]; at 0.5 µM)?
Answer: -30.2% (inactive) and -13.5% (inactive)

Question: And the inhibition [4, 16]?
Answer: -20% and -25.7%

Question: And the inhibition [4, 19]?
Answer: -51.6% and -12%

Question: And the inhibition [4, 20]?
Answer: -19.1% and 0.402%

Question: And the inhibition ([5]; at 0.5 µM)?
Answer: -30% (inactive) and 0.99% (inactive)

Question: And the inhibition ([5]; measured here: with BGB IC20, at 0.5 µM)?
Answer: -21.5% and 1.42%

Question: And the inhibition ([5]; measured here: with BGB IC20, at 5 µM)?
Answer: -17.1% and -19.7%

Question: And the inhibition ([5]; measured here: with cisplatin IC20, at 0.5 µM)?
Answer: -35.4% and -2.87%

Question: And the inhibition ([5]; measured here: with cisplatin IC20, at 5 µM)?
Answer: 19.9% and 1.46%

Question: And the inhibition ([5]; single agent, at 5 µM)?
Answer: -33.7% and -0.677%

Question: What about the inhibition ([6]; at 0.5 µM) of the same molecule?
Answer: -90.2% (inactive) and -24% (inactive)

Question: What about the inhibition ([6]; measured here: combination with BGB at IC20, at 0.5 µM) of the same molecule?
Answer: -110% and -20.4%

Question: What about the inhibition ([6]; measured here: combination with cisplatin at IC20, at 0.5 µM) of the same molecule?
Answer: -83.6% and -21.7%

Question: And the inhibition ([7]; at 0.5 µM)?
Answer: -17.4% (inactive) and -5.34% (inactive)

Question: What about the inhibition ([7]; measured here: combo with BGB at IC20, at 0.5 µM) of the same molecule?
Answer: -11.2% and -7.19%

Question: And the inhibition ([7]; measured here: combo with cisplatin at IC20, at 0.5 µM)?
Answer: -20.1% and 0.566%

Question: And the inhibition ([8]; at 0.5 µM)?
Answer: -10.9% (inactive) and -4.29% (inactive)

Question: What about the inhibition ([8]; measured here: inhibition with BGB combination, at 0.05 µM) of the same molecule?
Answer: -7.43% and -5.9%

Question: And the inhibition ([8]; measured here: inhibition with cisplatin combination, at 0.05 µM)?
Answer: -31.6% and -3.68%

Question: And the inhibition ([9]; at 0.5 µM)?
Answer: -20.7% (inactive) and -11.8% (inactive)

Question: What about the inhibition [9, 19] of the same molecule?
Answer: -25.8% and -7.04%

Question: And the inhibition [9, 20]?
Answer: -6.14% and -2.99%

Question: What about the inhibition ([10]; at 0.5 µM) of the same molecule?
Answer: -30.9% (inactive) and -9.97% (inactive)

Question: What about the inhibition ([10]; measured here: BGB combination, at 0.5 µM) of the same molecule?
Answer: -13.1%

Question: What about the inhibition ([10]; measured here: BGB combination, at 5 µM) of the same molecule?
Answer: -3.22% and -1.12%

Question: And the inhibition ([10]; measured here: cisplatin combination, at 0.5 µM)?
Answer: -59.9% and -6.82%

Question: And the inhibition ([10]; measured here: cisplatin combination, at 5 µM)?
Answer: 8% and 15.6%

Question: What about the inhibition ([11]; BGB combination, concentration series, at 5 µM) of the same molecule?
Answer: -29.7% and 12%

Question: And the inhibition ([11]; at 0.5 µM)?
Answer: -22.5% (inactive) and -3.56% (inactive)

Question: And the inhibition ([11]; cisplatin combination, concentration series, at 5 µM)?
Answer: -4.42% and 12.4%

Question: And the inhibition [12]?
Answer: 2.29% (inactive) and 8.32% (inactive)

Question: What about the inhibition ([12]; measured here: combo with BGB IC20) of the same molecule?
Answer: 16.9% and 12.5%

Question: And the inhibition ([12]; measured here: combo with cisplatin IC20)?
Answer: -7.65% and 10.5%

Question: And the inhibition ([13]; at 0.5 µM)?
Answer: -9.17% (inactive) and 0.933% (inactive)

Question: And the inhibition ([13]; cisplatin combination, at 0.5 µM)?
Answer: -6.82% and -1.46%

Question: And the inhibition ([13]; cisplatin combination, at 5 µM)?
Answer: -105% and 25.2%

Question: What about the inhibition ([13]; measured here: BGB IC40 combination 0.05 uM, at 0.05 µM) of the same molecule?
Answer: -19.8% and -24.1%

Question: And the inhibition ([13]; single agent, at 5 µM)?
Answer: -7.33% and 11.8%

Question: What about the inhibition ([14]; at 0.5 µM) of the same molecule?
Answer: 2.62% (inactive) and -10.6% (inactive)

Question: What about the inhibition ([14]; cisplatin combo, at 5 µM) of the same molecule?
Answer: -19.2% and 26.8%

Question: What about the inhibition ([14]; measured here: BGB IC40 combination, at 0.05 µM) of the same molecule?
Answer: -14.2% and 7.18%

Question: And the inhibition [14, 19]?
Answer: 9.23% and 6.5%

Question: And the inhibition ([14]; single agent, at 5 µM)?
Answer: 5.68% and -6.78%

Question: What about the inhibition ([15]; at 0.5 µM) of the same molecule?
Answer: -28.2% (inactive) and -6.93% (inactive)

Question: And the inhibition [15, 17]?
Answer: -50.8% and -4.55%

Question: And the inhibition [15, 18]?
Answer: -18.7% and -8.13%

Question: What about the inhibition ([15]; single agent, at 0.05 µM) of the same molecule?
Answer: -48.6% and -13.2%

Question: And the inhibition ([15]; single agent, at 5 µM)?
Answer: 23.9% and 22.7%
